# Data taken from the supplement of paper PMC12632987.
# Whole data set: some 4,500 sequences, median “median log2 fold change of GCK-ALFA target abundance (FLAG IP / Myc IP barcode read proportion)” near 0.078, cut for the lowest 2% near -0.6. Many of the other results were omitted from the sample, so the lowest values are more common in it than they were.
# B1: GBRAP_160_4153 (protein)
# chain: SEEIEKLIKEINEIADEAIKMMEGETPEQAKTIARVALGEMLLLVEENEAVSEETEDKIGEVVDATEATLKANPNLTVEEVKALLNEARDKIVKILKEES
# B2: GBRAP_160_4155 (protein)
# chain: SEELKKLIKEIKELADEAIKMMEGETPEQAKTIARVTLGDILLLVEENPAVSEEAEDKIGAIADATEATLKANPDLTVEEVKALVKEARDKVVAILEEEA
# B3: GBRAP_128_3366 (protein)
# chain: LDEALLAEIRALVERMITSSVEETAALTREIVARIGTLSLAEQEAAVEIILAALPKLTKEKLEVVADTIRAAAPELDPETQRLLAEVEVEALNLAEELEE
# B4: GBRAP_53_6391 (protein)
# chain: GEERLEELIEELNRLIEELKTADPETAIKLAREAVELLLELAELGLPEEELVELVRRFAEAARPKPELEPVLVELAKRLAALGREEAAAEVAEALVEELE
# B5: GBRAP_35_5625 (protein)
# chain: NTNKEIAEATVAVMEDTLLAVDEVPAETFIDTAIKVAKAGIEVAKELKDDKENAKKILEAVKELLEAALKKAEETGAPEEKIKELKELLKEVEELEKKLK
# B6: GBRAP_43_5791 (protein)
# chain: MEEIVEGALDFARTALETPEITDETKARIVVDAVDFAADEGLLTEEELEELLRLLAESVSLEVAERALEEILKRLKELGAPQSLIDVVEKALEEVKKRRA
# B7: GBRAP_160_3991 (protein)
# chain: SEEIEKLKEEFKKLFDEMLELAEGESPEERLAVVRVMMGEVILLAEESGVVSDEAEEEIAKIMDELVATVEANPDMSMEELKALVEEALKKIFEVIDKYS
# B8: GBRAP_52_5980 (protein)
# chain: AEAEARALAEELLALMLAGDREGARALIREIVATKSEAFLELVFAALAELARTATPEERDAIVELALLLEDEALEGGFDEAVVDAGVARVAAAAVAAAAA
# B9: GBRAP_14_3765 (protein)
# chain: MEEVEKIIDETGKEIAALLAELVPEKAEEFKEAIDEVRKETIARIKETGDALAAAEEGERRLAERIAEITADLPEERRAEALAVVRVLFGQAILEIDEAL
# B10: GBRAP_184_5033 (protein)
# chain: KVLEKEIKAKNKEELEEKLKKLAEEVKGSKADLIVLLDIENPTKEKVKLAIEGLGAIKKAGYVSSVTIGFENELSEELTDVALETADKEGVKVVLPISDE
# B11: GBRAP_42_5723 (protein)
# chain: MYLVNLEVVVATREELERAIAIWRERNARYRKEKGIIIRLTIAAPEEAAELAAEAEAESAELAKEADKELDWVVVAASADEVGDAIDIAVDLALEERKEE
# B12: GBRAP_35_5569 (protein)
# chain: STDETIVEMTVNTIEALTLAVPDLDPATLETITRQVVALAREVIEDIKNNLEGLKRILEALRALLAAIRARGLDDPHLQAAAAAVEEAIRLAEKAIKEAE
# B13: GBRAP_184_5315 (protein)
# chain: EVIRRFITVETKEEAEKKLKEIKEEIKKSGKKYTVYIEVKNPTKELIDTVFEEIKKMKEEGVDADFILVVEEPVDEEMEDYIVEKAKEAGARAVIALPEE
# B14: GBRAP_11_2707 (protein)
# chain: KKEKLKEIAKLAAEAAALTEQLLKEGVDNKELQAKLTAKIKELTELVKKYADESLKKLAEIAKELWEKALADPENKEQYLKELLATLRVLEGQALLEIEE
# B15: GBRAP_52_6040 (protein)
# chain: MRERMRRLAREIVELVRAGRLEEARERIRELVETLSLEELELLGEELAELAREAEPEDLDAVMEVALMLADELEKAGYPEVFADDLEARVARAAVENLER
# B16: GBRAP_11_2896 (protein)
# chain: KKEKLKEAAELAEKAAKLLEELIKEGPDNEELRKKAEEALEKLLELAKKYLDESSVELAESALELFEKAKEDPENAKEYLEQALAYVRVLEGQVLLEIEE
# B17: GBRAP_43_5752 (protein)
# chain: MEEIIEGAVDFATLAAEDPNISEEQKLKIAKDVFEIVADEGIKLPEELSKLTRALAKSLSLEQLKELLKHLKELAEKYPELKEDFEANAKIIEEAIKKKE
# B18: GBRAP_35_5553 (protein)
# chain: DFDKEVIEMVRATAEDLLLAVDDLPVDTLITMATQIAELTLKVAKDEKENKEELKELLEATLELLDAVIEKAEKEGAPEEDIEKLRKLKKELEEALKEAE
# B19: GBRAP_160_4282 (protein)
# chain: GEKLKELAEELREDRDEILSLVDKISAEEVRTFAVTSLGSILMEAIDGELLTDEEEDELAKIIDDLEAELDALKDASPEEIRAAIEKHFDKAIELLEKAA
# B20: GBRAP_125_3047 (protein)
# chain: SLEELVEALRLLAKKLGYSEEEVEEIARLARKYGVKGTLIAILLAEGEEELAELAAKLTDEQVAEVLLELKAWLEENPDASKEEVLKKLRELLEKALAKT
# B21: GBRAP_52_5975 (protein)
# chain: MREEMRRLAEEAVALMLAGDREGARALLEEIAETKTEEEITLFMEELAELAKTATPEERDAIVEVALLAEDIWLEAGFDEALADSNVARVAAAAYAAEQA
# B22: GBRAP_128_3472 (protein)
# chain: GVEEVRKWTKEVMEKMKTADDEEFRELATELAERLLTLPLEEVEAAVEVIKEHLPELTAEKLEILAEVLREARPQATPEKAALFADVESEALLLAEELEE
# B23: GBRAP_52_5855 (protein)
# chain: SKEKMRKLAEELLKLKLAGKEEELEKKVKELVATLSEEEILELLKELAELAKKANKEEAEAIAEVAELLADEAEKAGFDEDELSYELAKVYAAAYKVLQK
# B24: GBRAP_35_5567 (protein)
# chain: SFDETTAEMMVNTIEALTEAVEDIDPETLKTITEQITKAAKKVIEEIKDNKEALEKIKKALEKLLKALEKRGLDDPNVKAAAEAVKEAIKEAEKAIKEAE
# B25: GBRAP_52_6372 (protein)
# chain: REAEARAIVDELLALAEAGDEEGVEALVREVLASGDGALQAAVLREIRRRLEARDHPDPEALLRLAAIVADEVLEAEVDSPEVWAALTALAAAALALERA
# B26: GBRAP_160_4778 (protein)
# chain: SEKVEELKKSIEEAKEEILESIDTESPEETIIVVKGETGLILAEAYELEIDNDELEDALDEIGDELIEEMKKNKNASKEELKKIVEEYTEKALKKIEELT
# B27: GBRAP_43_5750 (protein)
# chain: MEEIIEGHVDFALLAAEDPNISEEQKLKIAKDTFDILADENISLPEESSKLTEALAKSLSLEQLKELLAHLKELAKKYPELKELFDKNSKIIEEAIKKLE
# B28: GBRAP_80_6795 (protein)
# chain: AEERLKKALEEIEKLDKELAKKVKEIVEIAREMGVSTEDLADFAEAIAELLKLDKEKARELVEELKEELEELKKEGNKAEAEAAVRVYAGEALLEVEELE
# B29: GBRAP_160_4201 (protein)
# chain: SEKVEKVIRLLREETERVIAEVPELSREEVANLADVEYGSVLMEAVELGIENDEILDTIADAADEIRRFLEENRDASVEEIKRGIREITERAIEEIKKIA
# Target: GABARAP, O95166
# Assay: median log2 fold change of GCK-ALFA target abundance (FLAG IP / Myc IP barcode read proportion) (log2 ratio); each designed protein is fused to an ALFA-tag nanobody in HEK293 cells to bring the named protein to FLAG-tagged glucokinase (GCK); Myc marks an untargeted standard; higher = target protein stabilised (more abundant)
# Conditions: target protein: 3xFLAG-MCP-GCK-ALFA reporter; HEK293 landing pad (RPLP)
# Procedure, shortened: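 Binders fused to an ALFA nanobody were recombined as a library into HEK293 landing-pad cells, which were induced with 2 μg mL^−1 doxycycline and then transfected to express a FLAG-tagged target and a Myc-tagged standard. After 48 h, circular RNA barcodes recovered by anti-FLAG and anti-Myc immunoprecipitation of lysates were reverse transcribed, amplified and sequenced. Each binder's target abundance is the median log2 ratio of FLAG to Myc barcode read proportions, from barcodes present at ≥10^−7 in both replicates, binders carrying ≥3 barcodes per replicate, a 10^−6 pseudocount and pooled replicates.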
# Sequence of GABARAP, O95166 (O95166 whole entry, the tested form may be a part): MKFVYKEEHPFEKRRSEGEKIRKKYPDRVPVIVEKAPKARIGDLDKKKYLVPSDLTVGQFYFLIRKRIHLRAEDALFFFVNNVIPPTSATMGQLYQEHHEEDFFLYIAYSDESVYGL
row,Binder,median log2 fold change
1,B1,-0.642
2,B2,-0.546
3,B3,0.309
4,B4,0.2
5,B5,-0.0947
6,B6,-0.0499
7,B7,-0.567
8,B8,-0.762
9,B9,0.0613
10,B10,-0.000909
11,B11,0.104
12,B12,-0.994
13,B13,0.243
14,B14,0.13
15,B15,-0.365
16,B16,0.203
17,B17,0.108
18,B18,-0.742
19,B19,-0.356
20,B20,-0.274
21,B21,0.107
22,B22,0.00124
23,B23,-0.0898
24,B24,0.378
25,B25,-0.638
26,B26,0.139
27,B27,0.475
28,B28,0.0713
29,B29,-0.204
